The source of these data is PubChem BioAssay (NCI).

Among the test systems are HCT-15 colon; HT29 colon; SNB-75 CNS; SNB-19 CNS; U251 CNS; PC-3 prostate; SK-MEL-5 melanoma; UACC-62 melanoma; LOX IMVI melanoma; SK-MEL-28 melanoma.
What all share (assay): NCI-60 one-dose screen, 48 h (100 = growth as untreated, 0 = no growth, -100 = all killed)
What all share (conditions): 10 µM unless noted

Molecules are shown by their SMILES. Compounds without any hit were thinned out: in the full panel of roughly 83,000, 20% have a hit.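 Results are percent growth after 48 hours of single-concentration exposure. 100 means growth as in untreated cells, lower positive values show inhibition; negative values down to -100 show cell death.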 Values without a mark were called inactive. Calls of active or inactive are those of the source. How the source made its calls: active means growth percent below 10; inactive means the rest.

With `O=C(O)C1CCC(=O)N1C(=O)OCc1ccccc1` (stereo not given), the growth is 97.3% in the experiment with HCT-15 colon; 101% in the experiment on HT29 colon; 80.9% in the experiment with SNB-75 CNS; 97.8% with SNB-19 CNS; 102% in the experiment on U251 CNS; 100% in the experiment on PC-3 prostate. The growth is 105% in the experiment with SK-MEL-5 melanoma, 87% with UACC-62 melanoma, 98% in the experiment on LOX IMVI melanoma and 140% in the experiment with SK-MEL-28 melanoma.
For `c1ccc(-c2nc([P+](c3ccccc3)(c3ccccc3)c3ccccc3)c(N3CCOCC3)o2)cc1`, the growth is 79.3% in the experiment with HCT-15 colon; 0.225% (active) with HT29 colon; 1.4% (active) in the experiment on SNB-75 CNS; 8.73% (active) in the experiment with SNB-19 CNS; 10.1% in the experiment on U251 CNS; 6.1% (active) in the experiment on PC-3 prostate. Also, the growth was -93.1% (active) with SK-MEL-5 melanoma, -37.1% (active) in the experiment with UACC-62 melanoma, 4.66% (active) in the experiment with LOX IMVI melanoma and 21.9% in the experiment with SK-MEL-28 melanoma.
Consider `COc1ccc(CNC(=O)C(O)C(Cc2ccccc2)NC(=O)c2[nH]c3ccccc3c(=O)c2C)cc1OC` (stereo not given), for which the growth is 101% in the experiment on HCT-15 colon; 100% with HT29 colon; 107% with SNB-75 CNS; 100% in the experiment with SNB-19 CNS; 101% in the experiment with U251 CNS; 102% in the experiment on PC-3 prostate. The growth is 103% in the experiment with SK-MEL-5 melanoma, 103% with UACC-62 melanoma, 104% in the experiment on LOX IMVI melanoma and 109% in the experiment on SK-MEL-28 melanoma.
For the compound `COc1cccc(C(=O)NCCCNc2cc(-c3cn(-c4ccccc4)nc3-c3cccc(OC)c3)ccn2)c1`, the growth is 35.5% in the experiment with HCT-15 colon; 27.7% in the experiment on HT29 colon; 63.5% in the experiment with SNB-75 CNS; 65% with SNB-19 CNS; 39.7% in the experiment with U251 CNS; 27.4% in the experiment with PC-3 prostate. Moreover, the growth is 9.17% (active) with SK-MEL-5 melanoma, 26.2% with UACC-62 melanoma, 51.8% in the experiment with LOX IMVI melanoma and 65.7% in the experiment on SK-MEL-28 melanoma.
Regarding `c1csc(-c2c3ccc(=[N+]4CCCCC4)cc-3oc3cc(N4CCCCC4)ccc23)c1`, the growth with HCT-15 colon is -70% (active); in the experiment with HT29 colon, -74.2% (active); in the experiment on SNB-75 CNS, -47.4% (active); in the experiment on SNB-19 CNS it was -87.6% (active); in the experiment with U251 CNS, -71.7% (active); with PC-3 prostate, -65.7% (active). Besides, the growth in the experiment on SK-MEL-5 melanoma is -90.5% (active); in the experiment on UACC-62 melanoma, -76.1% (active); in the experiment on LOX IMVI melanoma, -76.2% (active); in the experiment with SK-MEL-28 melanoma, -66.4% (active).
With `COc1ccc(N2CCN(c3nc(-c4cc(OC)c(OC)c(OC)c4)nc4ccccc34)CC2)cc1`, the growth with HCT-15 colon was 61.8%; in the experiment with HT29 colon, 81.5%; in the experiment on SNB-75 CNS, 84.5%; with SNB-19 CNS it was 93.5%; with U251 CNS, 96.1%; in the experiment with PC-3 prostate, 41.3%. Also, the growth is 46.4% in the experiment with SK-MEL-5 melanoma, 56% in the experiment with UACC-62 melanoma, 79.3% in the experiment on LOX IMVI melanoma and 87.1% in the experiment with SK-MEL-28 melanoma.
As to `O=c1c2c3c(sc2nc(N/N=C/c2ccc(Br)cc2)n1Cc1ccccc1)CCCC3`, the growth in the experiment on HCT-15 colon is 78.1%; in the experiment on HT29 colon, 101%; in the experiment on SNB-75 CNS, 106%; in the experiment with SNB-19 CNS, 76.4%; in the experiment with U251 CNS, 70.3%; in the experiment with PC-3 prostate, 70.2%. Besides, the growth with SK-MEL-5 melanoma was 87.2%; in the experiment with UACC-62 melanoma, 88.7%; in the experiment on LOX IMVI melanoma, 73%; with SK-MEL-28 melanoma, 120%.
Take `CC(=O)O[C@]1(C(C)=O)CCC2C3C[C@H](C)C4=CC(=O)CC[C@]4(C)C3CC[C@@]21C` (stereo not given in full): the growth in the experiment on HCT-15 colon was 92.3%; in the experiment on HT29 colon, 87.7%; with SNB-75 CNS, 96%; in the experiment on SNB-19 CNS it was 96.4%; with U251 CNS, 104%; in the experiment on PC-3 prostate, 68.4%. Besides, the growth in the experiment with SK-MEL-5 melanoma was 81.8%; in the experiment on UACC-62 melanoma, 79.3%; with LOX IMVI melanoma it was 95.7%; in the experiment with SK-MEL-28 melanoma, 108%.
For the compound `NC1=NCc2nc3ccccc3c(=O)n2C1`, the growth is 99.2% in the experiment on HCT-15 colon; 103% in the experiment on HT29 colon; 98.6% with SNB-75 CNS; 106% in the experiment on SNB-19 CNS; 103% in the experiment on U251 CNS; 112% with PC-3 prostate. Moreover, the growth in the experiment with SK-MEL-5 melanoma was 107%; with UACC-62 melanoma it was 92.3%; with LOX IMVI melanoma it was 99.3%; in the experiment on SK-MEL-28 melanoma it was 117%.
Turning to `O=C(N/N=C/c1ccncc1)c1ccc(C(F)(F)F)nc1Nc1cccc(C(F)(F)F)c1`, the growth in the experiment on HCT-15 colon was 13.1%; in the experiment with HT29 colon, 23.1%; with SNB-75 CNS it was 46.7%; with SNB-19 CNS it was 36%; in the experiment on U251 CNS, 8.49% (active); in the experiment on PC-3 prostate, 20.5%. Also, the growth with SK-MEL-5 melanoma was 10%; with UACC-62 melanoma, 15.1%; with LOX IMVI melanoma it was 20.5%; in the experiment on SK-MEL-28 melanoma, 44.9%.
Regarding `COc1ccc(-c2[nH]c(=S)n(C(CC3(C)NCC(=O)N3n3c(-c4ccccc4)cc(C)nc3=S)c3ccc(OC)cc3)c(=O)c2Br)cc1` (stereo not given), the growth is 39.9% in the experiment with HCT-15 colon; 40.6% with HT29 colon; 3.88% (active) in the experiment with SNB-75 CNS; 55.6% in the experiment on SNB-19 CNS; 55.8% with U251 CNS; 66% with PC-3 prostate. The growth in the experiment on SK-MEL-5 melanoma was 79.5%; in the experiment on UACC-62 melanoma it was 50.6%; in the experiment on LOX IMVI melanoma, 41.3%; in the experiment on SK-MEL-28 melanoma, 83.6%.
Take `CCCCc1ccc(Nc2ccc(Nc3ccc(CCCC)cc3S(=O)(=O)O)c3c2C(=O)c2ccccc2C3=O)c(S(=O)(=O)O)c1`: the growth in the experiment with HCT-15 colon is 104%; in the experiment on HT29 colon it was 113%; with SNB-75 CNS it was 89.9%; in the experiment with SNB-19 CNS, 104%; in the experiment with U251 CNS, 103%; in the experiment on PC-3 prostate it was 39.1%. Moreover, the growth was 91.9% in the experiment on SK-MEL-5 melanoma, 84.5% in the experiment on UACC-62 melanoma, 86.4% in the experiment with LOX IMVI melanoma and 108% in the experiment with SK-MEL-28 melanoma.
Take `CNS(=O)(=O)c1n[nH]nc1-c1cc(C(C)(C)C)c(O)c(C(C)(C)C)c1`: the growth in the experiment with HCT-15 colon was 95.3%; with HT29 colon it was 108%; with SNB-75 CNS, 80.5%; in the experiment with SNB-19 CNS, 107%; in the experiment on U251 CNS, 95.5%; in the experiment with PC-3 prostate, 97.2%. The growth with SK-MEL-5 melanoma was 94.2%; with UACC-62 melanoma it was 100%; with LOX IMVI melanoma it was 101%; in the experiment with SK-MEL-28 melanoma, 105%.
Turning to `CC(C)(C)CC(C)(C)Nc1c(-c2ccncc2)nc2cnccn12`, the growth is 97.9% in the experiment on HCT-15 colon; 93% in the experiment on HT29 colon; 80.4% in the experiment on SNB-75 CNS; 97.3% in the experiment with SNB-19 CNS; 99.2% with U251 CNS; 97.7% with PC-3 prostate. The growth is 99.4% in the experiment on SK-MEL-5 melanoma, 92.9% in the experiment with UACC-62 melanoma, 98.8% in the experiment with LOX IMVI melanoma and 112% with SK-MEL-28 melanoma.
